Data on 7 compounds can be found in PubChem BioAssay.

Structures are written as SMILES. Several values for one entry are separate records, joined by “and”; a condition that tells them apart may be missing. Equal values may be shown once. Activity calls are given as the source filed them.

A short description of assay [1]: binders of probe aFSTL3 on microarray, primary screen, stem cell growth factor project, biochemical, small-molecule microarray, fluorescence 635/667 (AID 1064).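 Also: measures binding of the biotinylated anti-FSTL3 antibody to printed compounds.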 The conditions noted are these: higher = more signal.
A short description of assay [2]: binders from COS7 lysate, DM2A8 probe, primary screen, torsin A project, cell lysate, small-molecule microarray, fluorescence 635/667 (AID 1065). The conditions noted are these: higher = more signal, COS7 lysate expressing mutant human TOR1A.
The nature of assay [3]: binders of probe aFGF2 on microarray, primary screen, stem cell growth factor project, biochemical, small-molecule microarray, fluorescence 635/667 (AID 1067).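 Also: measures binding of biotinylated aFGF2 protein to printed compounds on slides; z-score merges feature fluorescence and signal-to-noise across triplicate slides.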 The conditions noted are these: higher = more signal.
Assay [4] in a line: binders of probe aFGF10 on microarray, primary screen, stem cell growth factor project, biochemical, small-molecule microarray, fluorescence 635/667 (AID 1071).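 Also: score merges 667 nm spot intensity and signal to noise from triplicate slides.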 The conditions noted are these: higher = more signal.
Assay [5] deals with Neurogenic locus notch homolog protein 2 (Homo sapiens) (UniProt Q04721). The experiment in a line: Notch2 binders on small-molecule microarrays, primary screen, biochemical, small-molecule microarray, 635 nm fluorescence, stem cell growth factors (AID 1073). The conditions noted are these: Notch2 binding, higher = more signal.
Assay [6] addresses Pro-neuregulin-1, membrane-bound isoform (Homo sapiens) (UniProt Q02297). Put plainly: NRG1 binders on small-molecule microarrays, primary screen, psychiatric disease protein project, biochemical, small-molecule microarray, fluorescence 635/667 (AID 1075).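 Also: score combines 667 nm spot fluorescence with signal to noise.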 To be noted: NRG1 binding, 635 nm fluorescence, higher = more signal.
The subject of assay [7] is Neuregulin-1 EGF-like domain. Put plainly: binders of neuregulin-1 EGF-like domain, primary screen, biochemical, small-molecule microarray, 635 nm fluorescence (AID 1081).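 Also: binding of the protein to compounds printed on small-molecule microarray slides.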 To be noted: small-molecule microarray binding, higher = more signal.
A short description of assay [8]: FRG1 promoter luciferase signal modulators, primary screen, FRG1 inhibition for FSHD, cell-based, C2C12 myotubes, firefly/Renilla luciferase, luminescence (AID 1084). The conditions noted are these: higher = more signal, called active from +8 up or from −8 down.
Assay [9] is described as follows: binders of probe aFST on microarray, primary screen, stem cell growth factor project, biochemical, small-molecule microarray, fluorescence 635/667 (AID 1086).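 Also: score merges 667 nm fluorescence with signal-to-noise of each printed compound spot.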 To be noted: higher = more signal.
Assay [10] in a line: binders of probe aHhip on microarray, primary screen, stem cell growth factor project, biochemical, small-molecule microarray, fluorescence 635/667 (AID 1087).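 Also: score merges spot fluorescence at 667nm with spot signal to noise ratio.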 The conditions noted are these: higher = more signal.
For assay [11], the system named is PRMT1 (protein arginine N-methyltransferase 1). Put plainly: PRMT1 binders on small-molecule microarrays, primary screen, biochemical, small-molecule microarray, 635 nm fluorescence (AID 1088).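 Also: binding of Prmt1 protein to compounds spotted on small-molecule microarray slides.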 The conditions noted are these: small-molecule microarray binding, higher = more signal.
Assay [12] in a line: yeast growth modulation, basal conditions, primary screen, YJM789 clinical isolate, OD600, 24 h (AID 1089).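 Also: growth of clinical yeast isolate S. cerevisiae YJM 789 seeded 1000 cells per well; test concentration not given here.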 The conditions noted are these: S. cerevisiae YJM789 growth, higher = more signal, called active from +8 up or from −8 down.
Assay [13] is described as follows: fission yeast growth modulation, primary screen, strain 972, OD600, 24 h, no modulator (AID 1090).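 Also: basal condition with compound alone and no growth modifier present; test concentration not given here.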 To be noted: S. pombe 972 growth, higher = more signal, called active from +8 up or from −8 down.
The nature of assay [14]: S. cerevisiae growth modulation with rapamycin, primary screen, strain BY4716, OD600, 96 h (AID 1091). Also: test concentration not given here. To be noted: higher = more signal, called active from +8 up or from −8 down.
The target in assay [15] is Torsin-1A-interacting protein 2 (Homo sapiens) (UniProt Q8NFQ8). Put plainly: LULL1 binders on small-molecule microarray, primary screen, cell lysate, human LULL1 lysate, 635/667 nm fluorescence (AID 1092).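 Also: probe is lysate of COS7 cells overexpressing human LULL1; score merges per-feature 667 nm fluorescence with signal-to-noise.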 To be noted: hLULL1 lysate binding, 635 nm fluorescence, higher = more signal.
A short description of assay [16]: E. coli growth modulation, two-sided OD650, primary screen, E. coli filamentation project, strain DRC41, 24 h (AID 1093).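 Also: MC1000 strain lacking acrAB efflux and sulA so SOS filamentation is blocked; test concentration not given here.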 The conditions noted are these: OD650, 24 h, higher = more signal, called active from +8 up or from −8 down.
Assay [17] can be described thus: small-molecule microarray binders of probe aLefty2, primary screen, biochemical, biotinylated probe, 635/667 nm fluorescence (AID 1094).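 Also: score merges spot fluorescence near 667 nm with spot signal-to-noise ratio.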 To be noted: higher = more signal.
The test system of assay [18] is Noggin (protein binding on small-molecule microarray). The experiment in a line: Noggin binders on small-molecule microarray, primary screen, biochemical, 635/667 nm fluorescence (AID 1095).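 Also: score merges 667 nm feature fluorescence with signal to noise over triplicate slides.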 To be noted: 635 nm fluorescence, higher = more signal.
Assay [19] deals with Neurogenic locus notch homolog protein 3 (Homo sapiens) (UniProt Q9UM47). The experiment in a line: NOTCH3 binders on small-molecule microarray, primary screen, biochemical, 635/667 nm fluorescence (AID 1096). The conditions noted are these: NOTCH3 binding, 635 nm fluorescence, higher = more signal.
A short description of assay [20]: small-molecule microarray binders of probe aEGFR, primary screen, biochemical, biotinylated probe, 635/667 nm fluorescence (AID 1097).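 Also: probe is a biotinylated anti-EGFR antibody binding compounds printed on slides; score combines fluorescence near 667 nm and signal to noise of each spot.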 To be noted: higher = more signal.

Neurogenic locus notch homolog protein 3 (Homo sapiens), sequence (Q9UM47 whole entry, looked up): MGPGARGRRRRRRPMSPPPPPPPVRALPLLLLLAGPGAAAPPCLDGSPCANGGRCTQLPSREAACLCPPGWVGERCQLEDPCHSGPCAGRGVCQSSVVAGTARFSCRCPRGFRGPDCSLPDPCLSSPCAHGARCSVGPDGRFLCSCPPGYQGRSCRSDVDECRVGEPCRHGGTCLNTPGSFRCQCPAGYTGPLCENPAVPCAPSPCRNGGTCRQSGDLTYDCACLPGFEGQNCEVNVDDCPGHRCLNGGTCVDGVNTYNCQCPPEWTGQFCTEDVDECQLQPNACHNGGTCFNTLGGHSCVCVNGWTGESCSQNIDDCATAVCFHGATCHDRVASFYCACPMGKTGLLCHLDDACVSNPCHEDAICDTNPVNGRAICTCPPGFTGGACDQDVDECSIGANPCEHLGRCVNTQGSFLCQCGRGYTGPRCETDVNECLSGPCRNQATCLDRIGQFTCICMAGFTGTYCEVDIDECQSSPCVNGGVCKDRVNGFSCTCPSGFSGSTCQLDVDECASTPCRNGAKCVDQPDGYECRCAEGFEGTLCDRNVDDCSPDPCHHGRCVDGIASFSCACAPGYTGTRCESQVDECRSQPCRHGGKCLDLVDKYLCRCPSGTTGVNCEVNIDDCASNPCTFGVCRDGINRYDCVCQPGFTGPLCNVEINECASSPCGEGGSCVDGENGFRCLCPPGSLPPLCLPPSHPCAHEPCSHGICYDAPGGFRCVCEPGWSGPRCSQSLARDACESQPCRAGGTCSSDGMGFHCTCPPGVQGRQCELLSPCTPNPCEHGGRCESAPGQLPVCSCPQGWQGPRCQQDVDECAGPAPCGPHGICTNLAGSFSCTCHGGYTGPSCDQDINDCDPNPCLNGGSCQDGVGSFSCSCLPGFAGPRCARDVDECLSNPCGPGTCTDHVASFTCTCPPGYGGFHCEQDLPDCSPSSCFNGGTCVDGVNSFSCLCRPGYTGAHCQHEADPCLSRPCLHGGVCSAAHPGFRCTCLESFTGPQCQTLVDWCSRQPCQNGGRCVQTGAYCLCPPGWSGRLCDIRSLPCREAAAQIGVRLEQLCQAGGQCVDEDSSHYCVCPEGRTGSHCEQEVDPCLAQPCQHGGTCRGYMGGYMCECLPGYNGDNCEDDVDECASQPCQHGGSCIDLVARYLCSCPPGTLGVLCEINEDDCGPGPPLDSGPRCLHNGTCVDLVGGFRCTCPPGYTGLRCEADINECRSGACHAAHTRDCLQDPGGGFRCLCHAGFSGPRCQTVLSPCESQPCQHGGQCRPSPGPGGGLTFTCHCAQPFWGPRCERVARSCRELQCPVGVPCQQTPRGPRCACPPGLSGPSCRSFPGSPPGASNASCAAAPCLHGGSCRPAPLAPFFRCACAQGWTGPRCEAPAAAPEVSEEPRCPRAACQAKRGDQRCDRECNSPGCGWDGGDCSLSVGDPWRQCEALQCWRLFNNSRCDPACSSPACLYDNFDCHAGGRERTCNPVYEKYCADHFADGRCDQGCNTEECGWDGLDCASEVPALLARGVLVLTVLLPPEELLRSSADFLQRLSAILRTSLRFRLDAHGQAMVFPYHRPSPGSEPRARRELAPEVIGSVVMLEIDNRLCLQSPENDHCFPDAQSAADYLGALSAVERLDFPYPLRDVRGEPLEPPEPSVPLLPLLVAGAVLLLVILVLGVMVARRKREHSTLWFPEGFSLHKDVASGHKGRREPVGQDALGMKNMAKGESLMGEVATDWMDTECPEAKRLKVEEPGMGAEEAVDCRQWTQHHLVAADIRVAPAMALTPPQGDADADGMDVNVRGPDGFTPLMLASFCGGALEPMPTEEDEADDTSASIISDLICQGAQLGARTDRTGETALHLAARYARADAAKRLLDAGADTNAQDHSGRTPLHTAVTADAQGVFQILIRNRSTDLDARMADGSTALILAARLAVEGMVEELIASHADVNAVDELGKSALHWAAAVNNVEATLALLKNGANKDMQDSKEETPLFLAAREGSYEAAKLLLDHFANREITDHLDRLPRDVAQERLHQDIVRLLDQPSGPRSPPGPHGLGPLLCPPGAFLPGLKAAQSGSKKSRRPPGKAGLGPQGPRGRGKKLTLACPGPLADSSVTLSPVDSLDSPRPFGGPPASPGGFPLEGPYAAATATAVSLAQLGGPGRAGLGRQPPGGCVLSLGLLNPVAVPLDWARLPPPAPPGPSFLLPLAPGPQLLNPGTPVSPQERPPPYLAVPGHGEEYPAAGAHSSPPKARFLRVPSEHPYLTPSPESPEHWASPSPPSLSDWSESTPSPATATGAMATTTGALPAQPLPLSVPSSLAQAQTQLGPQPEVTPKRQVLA
Torsin-1A-interacting protein 2 (Homo sapiens), sequence (Q8NFQ8 whole entry, looked up): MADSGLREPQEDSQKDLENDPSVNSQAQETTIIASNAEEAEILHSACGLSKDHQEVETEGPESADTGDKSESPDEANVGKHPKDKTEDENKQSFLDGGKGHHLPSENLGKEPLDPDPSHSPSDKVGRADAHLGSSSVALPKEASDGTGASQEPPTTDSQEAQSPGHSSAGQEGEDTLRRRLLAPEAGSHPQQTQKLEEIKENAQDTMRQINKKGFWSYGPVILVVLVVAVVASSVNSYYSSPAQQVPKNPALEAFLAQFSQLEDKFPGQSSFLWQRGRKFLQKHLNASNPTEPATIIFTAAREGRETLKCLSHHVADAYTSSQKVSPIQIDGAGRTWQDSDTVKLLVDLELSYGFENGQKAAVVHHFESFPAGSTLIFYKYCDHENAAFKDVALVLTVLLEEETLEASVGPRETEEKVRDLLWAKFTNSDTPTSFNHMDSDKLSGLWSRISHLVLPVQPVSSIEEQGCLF
Pro-neuregulin-1, membrane-bound isoform (Homo sapiens), sequence (Q02297 whole entry, looked up, the tested form may be a part, canonical isoform): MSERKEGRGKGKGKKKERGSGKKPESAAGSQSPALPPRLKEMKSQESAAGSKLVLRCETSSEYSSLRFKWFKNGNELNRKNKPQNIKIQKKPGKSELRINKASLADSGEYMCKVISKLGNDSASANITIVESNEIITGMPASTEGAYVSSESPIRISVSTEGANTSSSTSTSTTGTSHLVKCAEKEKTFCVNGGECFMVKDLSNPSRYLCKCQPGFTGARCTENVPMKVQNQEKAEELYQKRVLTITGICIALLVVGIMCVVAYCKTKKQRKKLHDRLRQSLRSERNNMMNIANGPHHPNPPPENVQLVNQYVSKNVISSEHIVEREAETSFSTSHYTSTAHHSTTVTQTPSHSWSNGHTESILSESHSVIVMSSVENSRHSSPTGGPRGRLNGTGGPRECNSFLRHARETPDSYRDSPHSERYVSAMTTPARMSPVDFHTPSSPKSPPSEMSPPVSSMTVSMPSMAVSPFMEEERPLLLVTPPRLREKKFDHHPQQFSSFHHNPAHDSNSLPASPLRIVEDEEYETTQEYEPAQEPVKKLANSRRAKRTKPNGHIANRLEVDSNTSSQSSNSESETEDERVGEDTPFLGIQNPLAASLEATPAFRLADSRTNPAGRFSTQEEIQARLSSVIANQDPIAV

On to `COC(=O)C1=C(C)N(Cc2ccccc2)C2=C3C(=O)N(c4ccccc4)C(=O)[C@@H]3[C@@](O)(C(=O)OC)C(=O)N2[C@@H]1c1ccccc1`, for which the composite z-score in assay [1] was -0.302 and -0.483; in assay [2] it was 0.205 and 0.642; in assay [3], -0.118 and -0.137; in assay [4] it was 0.738 and 0.591; in assay [5], 0.897 and 1.21; in assay [6] it was 0.383 and 0.418. For the same compound, the composite z-score in assay [7] is 1.02 and 0.99; in assay [9], 0.366 and 0.346; in assay [10], -0.166 and -0.375; in [11], 0.345 and 1.13; in assay [15] it was 0.806 and 1.46; in assay [17], -0.0736 and -0.0453. Also, the composite z-score in assay [18] was 0.608 and 0.455; in assay [19], 0.54 and 1.04; in assay [20] it was -0.0125 and -0.0534. Also, the z-score is 0.0445 (inactive) and -1.22 (inactive) in assay [8]; 0.286 (inactive) and -1.22 (inactive) in [12]; -1.52 (inactive) and -2.29 (inactive) in assay [13]; -1.18 (inactive) and -1.1 (inactive) in [14]; 0.117 (inactive) and 1.24 (inactive) in [16].

Consider `C[N+](C)(C)CCCCNC(=O)[C@H]1C[C@H]2C(=O)N[C@@H](CCCC[N+](C)(C)C)C(=O)N2[C@H]1c1ccc(O)cc1`, for which the composite z-score was -0.589 and -0.197 in assay [1]; 2 and 1.03 in [2]; -0.051 and -0.216 in assay [3]; 0.889 and 0.379 in [4]; 0.443 and -0.234 in [5]; 0.289 and -0.641 in [6]. Further, the composite z-score in [7] was 1.38 and 0.394; in assay [9], -0.142 and 0.287; in assay [10], 0.21 and -0.134; in assay [11], 1.54 and 1.55; in assay [15], -0.296 and -0.656; in [17] it was -0.171 and -0.214. The composite z-score is 1.73 and 1.84 in [18]; 0.97 and 0.969 in assay [19]; 0.0338 and -0.127 in [20]. In addition, the z-score is 0.717 (inactive) and 0.376 (inactive) in [8]; 0.877 (inactive) and -0.0113 (inactive) in assay [12]; 0.565 (inactive) and 0.352 (inactive) in assay [13]; -1.16 (inactive) and -1.35 (inactive) in assay [14]; -0.118 (inactive) and 0.0161 (inactive) in assay [16].

As for `C[C@@H](ON=C1[C@H]2CCn3c(=O)n(-c4ccccc4)c(=O)n3[C@H]2[C@H](O)[C@@H]2O[C@H]12)c1cn([C@H](CO)Cc2ccccc2)nn1`, the composite z-score in assay [1] was -0.289; in assay [2], 0.316; in assay [3], -0.113; in assay [4] it was 0.449; in [5], 0.308; in [6], 0.11. Further, the composite z-score was 0.536 in [7]; 0.0701 in [9]; -0.64 in [10]; 0.587 in assay [11]; 0.61 in [15]; -0.282 in [17]. Also, the composite z-score in [18] is 0.557; in [19], 0.668; in assay [20], -0.194. Also, the z-score in [8] was 0.887 (inactive); in [12] it was -0.217 (inactive); in assay [13], -0.165 (inactive); in [14], 0.0121 (inactive); in assay [16], 0.381 (inactive).

Consider `O=C1C[C@]2(c3ccc([N+](=O)[O-])cc3)C(=O)N(Cc3ccccc3)c3cc(CO)ccc3[C@H]2N1C1CCCCC1`, for which the composite z-score was -0.391 and -0.0715 in [1]; 0.0304 and -0.0759 in assay [2]; -0.145 and 0.103 in [3]; -0.416 and 0.208 in assay [4]; 0.168 and 0.853 in assay [5]; -0.183 and 0.819 in [6]. Moreover, the composite z-score in assay [7] was 1.25 and 1.12; in assay [9], -0.0791 and -0.129; in assay [10] it was -0.185 and 1.38; in [11], 1.33 and 0.39; in [15], 2.21 and 1.14; in assay [17], -0.21 and 0.668. The composite z-score was 0.469 and 0.225 in assay [18]; 0.219 and 0.161 in [19]; -0.0828 and 0.805 in [20]. The z-score in [8] is -0.0521 (inactive) and 0.981 (inactive); in [12], -0.754 (inactive) and -0.363 (inactive); in [13], 0.31 (inactive) and -0.838 (inactive); in assay [14] it was -1.02 (inactive) and 3.78 (inactive); in assay [16] it was 0.245 (inactive) and 0.545 (inactive).

Regarding `CC(C)OC(=O)C=C1C[C@@H](c2cccc(C(F)(F)F)c2)O[C@@H](c2cccc(C(F)(F)F)c2)O1`, the composite z-score is 0.0946 and 0.128 in assay [1]; 0.297 and 1.36 in assay [2]; 0.0043 and -0.13 in assay [3]; 0.884 and -0.153 in assay [4]; -0.27 and -0.628 in assay [5]; 1.13 and 0.36 in assay [6]. The composite z-score was 1.01 and 1.08 in assay [7]; -0.0032 and -0.598 in [9]; -0.236 and -0.253 in [10]; 0.97 and 1.25 in assay [11]; 2.98 and 2.18 in [15]; -0.143 and -0.177 in [17]. Besides, the composite z-score was -0.696 and -1.07 in [18]; -0.534 and -0.875 in assay [19]; -0.254 and -0.243 in assay [20]. Also, the z-score is -0.0881 (inactive) and -0.227 (inactive) in assay [8]; 0.104 (inactive) and -0.425 (inactive) in assay [12]; 0.63 (inactive) and 0.404 (inactive) in assay [13]; 0.938 (inactive) and 1.23 (inactive) in assay [14]; -0.889 (inactive) and -1.05 (inactive) in assay [16].

With `C=C[C@@H](OC)[C@H](O)c1ccc(O)c(F)c1`, the composite z-score is 1.24 and 0.937 in [1]; -0.598 and -1.38 in assay [2]; -0.183 and -0.222 in assay [3]; -0.609 and -0.315 in assay [4]; -1.74 and -0.398 in assay [5]; -0.725 and -0.815 in assay [6]. Besides, the composite z-score was -0.564 and -0.928 in assay [7]; -1.4 and -1.25 in assay [9]; -0.0708 and -0.175 in assay [10]; -0.846 and -1.51 in assay [11]; -0.329 and -0.941 in assay [15]; -0.257 and -0.124 in [17]. Besides, the composite z-score in assay [18] was -2.13 and -1.13; in assay [19], -1.37 and -0.192; in assay [20] it was -0.435 and -0.299. Moreover, the z-score was 0.679 (inactive) and -0.707 (inactive) in assay [8]; 0.144 (inactive) and -3.13 (inactive) in assay [12]; -1.44 (inactive) and -3.23 (inactive) in assay [13]; 0.126 (inactive) and -0.692 (inactive) in assay [14]; 0.401 (inactive) and 1.45 (inactive) in assay [16].

Take `C=CC[C@H](O)c1ccc(OCCO)cc1`: the composite z-score in [1] is 0.857 and 0.327; in assay [2], -0.688 and 0.148; in assay [3], -0.153; in [4], -1.16 and -0.746; in assay [5], -1 and -1.04; in [6], 0.524 and -0.434. In addition, the composite z-score in [7] is 0.176 and 0.997; in [9], -0.396 and -0.905; in assay [10], -0.261 and -0.296; in assay [11], -0.145 and -1.37; in assay [15] it was -0.435 and -2.14; in [17], -0.0653 and -0.181. For the same compound, the composite z-score in assay [18] is -0.292 and 0.249; in assay [19] it was -0.847 and -0.324; in assay [20], -0.162 and -0.191. The z-score in [8] is 0.831 (inactive) and 2.16 (inactive); in assay [12], -0.192 (inactive) and -0.831 (inactive); in assay [13], -0.228 (inactive) and -0.917 (inactive); in assay [14], -0.389 (inactive) and -1.19 (inactive); in assay [16], -0.646 (inactive) and -0.812 (inactive).
